Reference: PubChem BioAssay AID651599 (National Center for Advancing Translational Sciences (NCATS), 2012)
Results filed as inconclusive are left out. Entries that show only a call come without a potency. Active and inactive are the calls of the source. Calls follow the shape of the dose curve; as a rule, active = well fitted inhibition curve with a large enough effect; inconclusive = small, poorly fitted or top-dose-only effect; inactive = no such curve, though single readings can be large or run the other way.

These compounds were tested against Tumor susceptibility gene 101 protein (Homo sapiens) (UniProt Q99816) (assay: qHTS Assay for Iinhibitors of HIV-1 Budding by Blocking the Interaction of PTAP/TSG101: Hit Validation in TR assay). Conditions: Tsg101 binding domain + Texas Red-labeled PTAP peptide, fluorescence polarization, 20 min; series mostly up to 57.5 µM.
How it was run: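 Texas Red-PTAP peptide (50 nM) binding to Tsg101 binding domain (10 uM), both final, in pH 7.5 HEPES buffer, read as polarization after 20 min at room temperature; compounds pinned before peptide addition.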
Potency is read from the fitted curve at half-maximal effect.

Sequence of Tumor susceptibility gene 101 protein (Homo sapiens) (Q99816 whole entry, looked up, the tested form may be a part): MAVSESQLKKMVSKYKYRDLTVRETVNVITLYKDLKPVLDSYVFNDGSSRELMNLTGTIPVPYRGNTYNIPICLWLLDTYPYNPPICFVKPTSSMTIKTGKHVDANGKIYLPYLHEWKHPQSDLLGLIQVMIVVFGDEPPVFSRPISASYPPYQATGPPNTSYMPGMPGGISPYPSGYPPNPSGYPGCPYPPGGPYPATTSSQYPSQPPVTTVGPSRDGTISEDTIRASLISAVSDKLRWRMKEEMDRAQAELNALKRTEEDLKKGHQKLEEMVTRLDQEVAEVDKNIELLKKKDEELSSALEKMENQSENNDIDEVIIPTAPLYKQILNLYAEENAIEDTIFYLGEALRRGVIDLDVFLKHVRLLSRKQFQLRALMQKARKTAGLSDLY

SMILES	Potency
Nc1cccc(N2C(=O)c3cccc4c(N)ccc(c34)C2=O)c1	inactive
O=C1NC(c2ccco2)Nc2sc3c(c21)CCN(Cc1ccccc1)C3 (centres undefined)	inactive
O=C(c1ccccc1)[C@@H]1[C@@H]2C(=O)N(c3ccc(F)cc3)C(=O)[C@@H]2C2CCCN21 (some centres undefined)	inactive
O=Cc1ccc2noc(-c3ccc(F)cc3)c2c1	inactive
Clc1ccc(-c2nnc3sc(-c4ccc(Br)o4)nn23)cc1	inactive
CCOC(=O)Cn1c(=O)c(-c2cc(Br)ccc2N)nc2ccccc21	inactive
COc1ccc(C2=CC(c3ccco3)n3ncnc3N2)cc1 (centres undefined)	inactive
Cc1cc[n+](-c2[nH]c(=O)sc2/C=N/NC([S-])=Nc2ccccc2)cc1C	inactive
CCN(CC)c1ccc(/C=c2\sc3nc4ccccc4n3c2=O)c(O)c1	inactive
CCOC(=O)c1cc2n(c1/N=C/N(C)C)-c1ccccc1C2=O	inactive
Cc1cc(=O)c2c([nH]1)c(C)cc1[nH]c(C)c(C)c12	inactive
Cc1ccc(C2C=C(c3ccc(Cl)cc3)Nc3nc(NS(=O)(=O)c4ccccc4)nn32)cc1 (centres undefined)	inactive
O=C(O)CCNc1ccc(NCCC(=O)O)c2c1C(=O)c1ccccc1C2=O	inactive
COc1ccc(OC)c(/C=c2\sc3nc(-c4cccs4)nn3c2=O)c1	inactive
Cn1cc(/C=C2\SC(=S)N(NC(=O)c3ccccc3Cl)C2=O)c2ccccc21	inactive
COc1ccc(CCn2c(NN=C(C)C)nc3c2c(=O)[nH]c(=O)n3C)cc1	inactive
CC1CCCN(Cc2c(O)ccc3c2O/C(=C\c2ccco2)C3=O)C1 (centres undefined)	inactive
Cc1ccc2c(c1)c1nc3ccccc3nc1n2C	inactive
N#CC(C(=O)NCc1ccccc1)c1nc2ccccc2nc1N1CCCC1 (centres undefined)	inactive
CCN1CC=C2C(C#N)=C(N)C(C#N)(C#N)[C@H](c3cccc(OC)c3OC)[C@H]2C1	inactive

SMILES	Potency
O=C(OCCN1C(=O)c2cccc3c(N4CCOCC4)ccc(c23)C1=O)c1cccc(Cl)c1	inactive
CC1CCN(c2ccc3c(c2)S(=O)(=O)c2cccc(C(=O)NCc4cccc(F)c4)c2C3=O)CC1	inactive
Cc1cc2nc3c(=O)n(C4CCCCC4)c(=O)[nH]c3nc2cc1N	inactive
Cc1ccccc1-c1ccc(/C=C2/SC(N3CCOCC3)=NC2=O)o1	inactive
CCN(CC)C(=O)Cn1c(=O)c2ccccc2n2c(=S)sc(-c3cccc(C)c3)c12	inactive
CC(=O)N/N=C/c1cc(C(C)C)cc(/C=N/NC(C)=O)c1O	inactive
C=CCn1c(=O)/c(=C/c2ccc(C)o2)s/c1=C(/C#N)C(=O)c1ccccc1	inactive
Cc1ccc(-c2nc(C=Nc3ccc(O)cc3)c(O)o2)cc1	inactive
Cc1ccc(/C=C/C(=O)Nc2ccc(S(=O)(=O)Nc3onc(C)c3C)cc2)cc1	inactive
Cn1c(=O)c(Nc2ccc(Cl)cc2)c2c3c(cccc31)C(=O)c1ccccc1-2	inactive
O=C(O)[C@@H]1[C@H]2C[C@H]3c4[nH]c5ccccc5c4CCN3C[C@@H]2CC[C@@H]1O	13 µM (active)
c1ccc(-c2cnn3c(-c4ccccc4)c(-c4ccccc4)nc3n2)cc1	inactive
Cn1cc(/C=C2\SC(=S)N(NC(=O)c3cccc(Cl)c3)C2=O)c2ccccc21	inactive
CN1CCC2(CC1)C1CN(C)CC=C1C(C#N)=C(N)C2(C#N)C#N (centres undefined)	inactive
O=C1c2ccccc2C(=O)c2c1ccc(O)c2O	inactive
CCCCNC(=O)C(C#N)c1nc2ccccc2nc1N1CCN(Cc2ccc3c(c2)OCO3)CC1 (centres undefined)	inactive
Cc1cc(=O)oc2ccc(OC(=O)CN3C(=O)c4cccc([N+](=O)[O-])c4C3=O)cc12	inactive
CN(C)CCCN1C(=O)c2cccc3c(Br)ccc(c23)C1=O	inactive
O=C(NCc1ccc(F)cc1)c1cccc2c1C(=O)c1ccc(N3CCC(Cc4ccccc4)CC3)cc1S2(=O)=O	inactive
